{"source": "paper PMC8384837", "about": "“Expanding the binding specificity for RNA recognition by a PUF domain”", "experiment_in_all_cases": "yeast three-hybrid, YBZ-1, SC-Leu-His + 0.5 mM 3-AT, 4 days", "conditions_in_all_cases": "tags: N-Gal4 AD-HA kept; label: inside an RPR1-promoter hybrid RNA with tandem MS2 sites; ssRNA", "key": {"PUM1 PUF domain R7-KCQ": {"biological_target": "PUM1 PUF domain R7-KCQ (Homo sapiens, UniProt Q14671 828-1176, S1079K;N1080C;E1083Q)", "outline": "(§1)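 Pumilio-1 PUF domain libraries, randomized at the three base-contacting residues of each repeat, were co-expressed with matching RNA elements from a centromeric plasmid in strain YBZ-1, which carries a LexA–MS2 coat fusion and a HIS3 reporter. Transformants grew for four days on SC-Leu (input) or on SC-Leu-His + 0.5 mM 3-AT (selection), and the repeat regions were PCR-amplified and Illumina-sequenced. The interaction score is the log change in variant frequency from input to selection. That logarithm is base 2, with a pseudocount of 1 where a variant was absent.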"}, "PUM1 PUF domain R7-ENS": {"biological_target": "PUM1 PUF domain R7-ENS (Homo sapiens, UniProt Q14671 828-1176, S1079E;E1083S)", "outline": "as §1"}, "PUM1 PUF domain R5-KFR": {"biological_target": "PUM1 PUF domain R5-KFR (Homo sapiens, UniProt Q14671 828-1176, C1007K;R1008F;Q1011R)", "outline": "as §1"}, "PUM1 PUF domain R5-DYD": {"biological_target": "PUM1 PUF domain R5-DYD (Homo sapiens, UniProt Q14671 828-1176, C1007D;R1008Y;Q1011D)", "outline": "as §1"}, "PUM1 PUF domain R4-SNA": {"biological_target": "PUM1 PUF domain R4-SNA (Homo sapiens, UniProt Q14671 828-1176, N971S;H972N;Q975A)", "outline": "as §1"}, "PUM1 PUF domain R6-FWG": {"biological_target": "T1, PUM1 PUF domain R6-FWG (Homo sapiens, UniProt Q14671 828-1176, N1043F;Y1044W;Q1047G)", "T1 sequence": "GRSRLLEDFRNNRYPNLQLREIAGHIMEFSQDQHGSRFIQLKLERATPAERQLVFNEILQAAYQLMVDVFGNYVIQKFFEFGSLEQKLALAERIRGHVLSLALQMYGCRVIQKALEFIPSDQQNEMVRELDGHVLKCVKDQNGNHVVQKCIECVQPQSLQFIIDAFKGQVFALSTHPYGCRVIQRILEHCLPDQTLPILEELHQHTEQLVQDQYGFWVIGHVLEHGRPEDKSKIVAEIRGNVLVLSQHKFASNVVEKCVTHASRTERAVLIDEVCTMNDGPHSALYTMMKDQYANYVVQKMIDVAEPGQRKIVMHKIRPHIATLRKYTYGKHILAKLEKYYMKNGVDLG", "outline": "as §1"}, "PUM1 PUF domain R6-PFE": {"biological_target": "T2, PUM1 PUF domain R6-PFE (Homo sapiens, UniProt Q14671 828-1176, N1043P;Y1044F;Q1047E)", "T2 sequence": "T1 sequence with F216P, W217F, G220E", "outline": "as §1"}, "PUM1 PUF domain R3-WWD": {"biological_target": "PUM1 PUF domain R3-WWD (Homo sapiens, UniProt Q14671 828-1176, C935W;R936W;Q939D)", "outline": "as §1"}, "PUM1 PUF domain R4-QFL": {"biological_target": "PUM1 PUF domain R4-QFL (Homo sapiens, UniProt Q14671 828-1176, N971Q;H972F;Q975L)", "outline": "as §1"}, "PUM1 PUF domain R5-KSI": {"biological_target": "PUM1 PUF domain R5-KSI (Homo sapiens, UniProt Q14671 828-1176, C1007K;R1008S;Q1011I)", "outline": "as §1"}}, "note": "Changes are numbered by the printed parent chain."}
{"sequence": "GGCUAGAACUAGUGGAUCCCCCGGCGCCCGGCGGCUCGAGCCCGGGUAAGUUUAAAUAGUCUGCAUGCCGCCGGGCGCCAUGCCUGCAGGUCGACUCUAGAAAACAUG", "values": [{"measurement": "binding signal", "setting": "PUM1 PUF domain R7-KCQ", "value": "2.98 log2 enrichment (interaction score)"}, {"measurement": "binding signal", "setting": "PUM1 PUF domain R7-ENS", "value": "4.45 log2 enrichment (interaction score)"}]}
{"sequence": "GGCUAGAACUAGUGGAUCCCCCGGCGCCCGGCGGCUCGAGCCCGGGUAAGUGUAAAUAGUCUGCAUGCCGCCGGGCGCCAUGCCUGCAGGUCGACUCUAGAAAACAUG", "values": [{"measurement": "binding signal", "setting": "PUM1 PUF domain R5-KFR", "value": "4.71 log2 enrichment (interaction score)"}, {"measurement": "binding signal", "setting": "PUM1 PUF domain R5-DYD", "value": "1.97 log2 enrichment (interaction score)"}, {"measurement": "binding signal", "setting": "PUM1 PUF domain R4-SNA", "value": "1.52 log2 enrichment (interaction score)"}, {"measurement": "binding signal", "setting": "PUM1 PUF domain R6-FWG", "value": "3.61 log2 enrichment (interaction score)"}]}
{"sequence": "GGCUAGAACUAGUGGAUCCCCCGGCGCCCGGCGGCUCGAGCCCGGGUAAGUGAAAAUAGUCUGCAUGCCGCCGGGCGCCAUGCCUGCAGGUCGACUCUAGAAAACAUG", "values": [{"measurement": "binding signal", "setting": "PUM1 PUF domain R6-FWG", "value": "2.45 log2 enrichment (interaction score)"}]}
{"sequence": "GGCUAGAACUAGUGGAUCCCCCGGCGCCCGGCGGCUCGAGCCCGGGUAAGUGGAAAUAGUCUGCAUGCCGCCGGGCGCCAUGCCUGCAGGUCGACUCUAGAAAACAUG", "values": [{"measurement": "binding signal", "setting": "PUM1 PUF domain R6-PFE", "value": "2.11 log2 enrichment (interaction score)"}]}
{"sequence": "GGCUAGAACUAGUGGAUCCCCCGGCGCCCGGCGGCUCGAGCCCGGGUAAGUGUUAAUAGUCUGCAUGCCGCCGGGCGCCAUGCCUGCAGGUCGACUCUAGAAAACAUG", "values": [{"measurement": "binding signal", "setting": "PUM1 PUF domain R5-KFR", "value": "4.62 log2 enrichment (interaction score)"}]}
{"sequence": "GGCUAGAACUAGUGGAUCCCCCGGCGCCCGGCGGCUCGAGCCCGGGUAAGUGUAAGUAGUCUGCAUGCCGCCGGGCGCCAUGCCUGCAGGUCGACUCUAGAAAACAUG", "values": [{"measurement": "binding signal", "setting": "PUM1 PUF domain R3-WWD", "value": "5.41 log2 enrichment (interaction score)"}]}
{"sequence": "GGCUAGAACUAGUGGAUCCCCCGGCGCCCGGCGGCUCGAGCCCGGGUAAGUCUAAAUAGUCUGCAUGCCGCCGGGCGCCAUGCCUGCAGGUCGACUCUAGAAAACAUG", "values": [{"measurement": "binding signal", "setting": "PUM1 PUF domain R7-KCQ", "value": "4.46 log2 enrichment (interaction score)"}]}
{"sequence": "GGCUAGAACUAGUGGAUCCCCCGGCGCCCGGCGGCUCGAGCCCGGGUAAGUGUAUAUAGUCUGCAUGCCGCCGGGCGCCAUGCCUGCAGGUCGACUCUAGAAAACAUG", "values": [{"measurement": "binding signal", "setting": "PUM1 PUF domain R4-QFL", "value": "4.92 log2 enrichment (interaction score)"}, {"measurement": "binding signal", "setting": "PUM1 PUF domain R4-SNA", "value": "4.15 log2 enrichment (interaction score)"}]}
{"sequence": "GGCUAGAACUAGUGGAUCCCCCGGCGCCCGGCGGCUCGAGCCCGGGUAAGUGUCAAUAGUCUGCAUGCCGCCGGGCGCCAUGCCUGCAGGUCGACUCUAGAAAACAUG", "values": [{"measurement": "binding signal", "setting": "PUM1 PUF domain R5-KSI", "value": "3.85 log2 enrichment (interaction score)"}, {"measurement": "binding signal", "setting": "PUM1 PUF domain R5-KFR", "value": "5.4 log2 enrichment (interaction score)"}, {"measurement": "binding signal", "setting": "PUM1 PUF domain R5-DYD", "value": "5.78 log2 enrichment (interaction score)"}]}
{"sequence": "GGCUAGAACUAGUGGAUCCCCCGGCGCCCGGCGGCUCGAGCCCGGGUAAGUGUACAUAGUCUGCAUGCCGCCGGGCGCCAUGCCUGCAGGUCGACUCUAGAAAACAUG", "values": [{"measurement": "binding signal", "setting": "PUM1 PUF domain R4-SNA", "value": "3.14 log2 enrichment (interaction score)"}]}
